Measurements: PubChem BioAssay AID1565 (Sanford-Burnham Center for Chemical Genomics, 2009)
About 3,200 (1.1%) of roughly 290,000 compounds were called active. Cut-off read from the data, not from the text of the source: active = inhibition above about 60%; inactive = the rest. What follows is part of a selection rich in actives, with near analogues and random picks from the rest.

Each compound was assayed against Phosphoethanolamine/phosphocholine phosphatase (Homo sapiens) (UniProt Q8TCT1) (assay: PubChem AID 1565). Conditions: recombinant PHOSPHO1, absorbance phosphatase assay; at 13.3 µM; active compounds read high.
Phosphoethanolamine/phosphocholine phosphatase (Homo sapiens), sequence (Q8TCT1 whole entry, looked up): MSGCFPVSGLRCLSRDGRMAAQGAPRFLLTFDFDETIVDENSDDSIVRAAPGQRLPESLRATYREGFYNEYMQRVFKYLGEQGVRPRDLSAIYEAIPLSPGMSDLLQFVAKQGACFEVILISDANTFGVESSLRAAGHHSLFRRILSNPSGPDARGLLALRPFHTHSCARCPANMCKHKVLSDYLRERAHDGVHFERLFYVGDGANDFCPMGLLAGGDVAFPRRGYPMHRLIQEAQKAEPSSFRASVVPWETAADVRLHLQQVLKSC

inhibition, inactive:
COc1ccc(C2NC(=O)N(C)C(C)=C2[N+](=O)[O-])cc1 (centres undefined) 14.1%
COC(=O)Cc1cnc(NC(=O)CSc2nc(C(C)C)cc(=O)[nH]2)s1 26.5%
COc1ccc(CCNC(=O)COC(=O)c2ccc[nH]c2=O)cc1 0.3%
O=C(CSc1nnc(-c2cccs2)n1Cc1ccco1)c1ccc2c(c1)OCO2 -69.6%
Cc1cccnc1CCNC(=O)C1CCC(=O)N(Cc2cccc(F)c2)C1 (centres undefined) 24%
N#CC(C#N)=CN=c1ccn(Cc2ccc(Cl)cc2Cl)cc1 34%
CCOc1ccc(C(C(=O)NCCOC)N(CCOC)C(=O)CCC(=O)Nc2ccccn2)cc1 (centres undefined) 1.5%
C/C(=N\NC(=O)c1ccc2ccccc2c1)c1cccnc1 -19.7%
COc1cc(/C=N/O)ccc1OCc1ccc([N+](=O)[O-])cc1 5.6%
CC1CCN(CC(=O)c2c[nH]c3ccccc23)CC1 47.6%
Cn1c(SCc2ccc(F)cc2)nnc1-c1ccncc1 35.1%
CCCCn1c(SCC(=O)NCC2CCCO2)nc2ccc(N3CCOCC3)cc2c1=O (centres undefined) -6.7%
O=C(NCCOc1cccnc1)c1ccc(OC2CCN(Cc3ccccn3)CC2)cc1 13.7%
CC(=O)Nc1ccc(NC(=O)C2CCCN2S(=O)(=O)c2cccc(C(F)(F)F)c2)cc1 (centres undefined) 24%
Cc1nnc(SCC(N)=O)n1CC1CCCO1 (centres undefined) 14.5%
Cc1c(Cl)cnc(NC(=O)COC(=O)c2ccc(S(=O)(=O)NCc3ccco3)cc2)c1Cl -11.7%
COc1ccc(CCNC(=O)CN2C(=O)CCSc3ccccc32)c(OC)c1 6.9%
COC(=O)c1cccc(N2C(=O)C3C4C=CC(CC4)C3C2=O)c1 (centres undefined) 37.1%
S=C(c1ccccc1)N1CCCC1 29%
COc1cccc(CNS(=O)(=O)c2cc3c(cc2C)n(C)c(=O)c(=O)n3C)c1 -3.5%
CS(=O)(=O)NCc1ccc(C(=O)NCc2ccccc2)cc1 -10%
CSCc1nnc(NC(=O)c2ccc(S(=O)(=O)N3CCCCC3C)cc2)o1 (centres undefined) 32.3%
CN1C/C(=C/c2cccs2)C(=O)/C(=C\c2cccs2)C1 16.1%
NC(=O)C(Cc1ccccc1)NC(=O)C12CC3CC(CC(C3)C1)C2 (centres undefined) 24.1%
Brc1ccc(-c2nnc(-c3ccccc3)o2)o1 -10.5%
Clc1cccc(CN2COc3c(cc(Cl)c4cccnc34)C2)c1 -4%
O=C(C1CCCN(S(=O)(=O)c2ccc([N+](=O)[O-])cc2)C1)N1CCCCC1 (centres undefined) 52.6%
COc1ccccc1OCCOc1ccc(/C=C2\C(=N)N3N=C(C)SC3=NC2=O)cc1 19.1%
Cc1nc(NC(=O)c2cccc(Cl)c2)sc1-c1csc(Nc2cccc(Cl)c2)n1 19.2%
O=C(CNC(=O)c1ccc(-c2ccccc2)cc1)OCc1ccc(Cl)cc1 9.5%
Cc1[nH]c(C)c(S(=O)(=O)N2CCN(c3cccc(C(F)(F)F)c3)CC2)c1C(=O)N1CCCCC1 42.6%
COc1ccccc1NC(=O)C1CCCN1S(=O)(=O)c1ccc(Cl)cc1 (centres undefined) 0%
CCn1c(COc2ccccc2)nnc1SCC(=O)NCc1ccco1 19.2%
CCOc1ccc(OCc2ccc(C(=O)N(C)c3ccccc3)o2)cc1 18.7%
COc1ccc(C(=O)NCCn2nc(C)cc2C)cc1OC1CCN(C(C)=O)CC1 19.2%
Cc1cnc(NC(=O)c2ccc(Cl)nc2)s1 -16.6%
CCc1ccc(-c2nc(SCC(=O)NC3CCCC3)n[nH]2)cc1 19.2%
Cc1ccc(NC(=O)C2CCN(S(=O)(=O)c3ccc4c(c3)NC(=O)CO4)CC2)cc1C 26.1%
COc1ccc(/C=N/NC(=O)C2CC2)c(OC)c1OC 21.2%
COc1cccc2cc(C(=O)NCc3ccc(C)cc3)c(=N)oc12 37.7%
COC(=O)c1ccc(S(=O)(=O)N2CCc3ccccc3C2)cc1 44.4%
Oc1c(C(c2cccs2)N2CCN(c3ccc(F)cc3)CC2)sc2ncnn12 (centres undefined) 19.3%
CSCC[C@H](NC(=O)N1CCn2c1nc1ccccc12)C(=O)NC1CCCCC1 35.5%
COc1cc2[nH]c(=S)n(CCN3CCCCC3C)c(=O)c2cc1OC (centres undefined) 24.2%
CCn1c(COc2ccc(OC)cc2)nnc1SCC(=O)Nc1cc(OC)ccc1OC -14.1%
CCOC(=O)c1sc(NC(=O)c2ccncc2)nc1C -5.8%
O=C(NNS(=O)(=O)c1ccc(F)cc1)C1CCCCC1 18.4%
Fc1ccc(/C=N/n2c(COc3ccccc3)n[nH]c2=S)cc1 5.5%
COC(=O)c1ccc(NC(=O)CSc2nnc(-c3ccncc3)n2C)cc1 -5.5%

inhibition, active:
C=CCn1c(SCc2cc(C(=O)OC)c(C)o2)nnc1-c1ccncc1 86.5%
S=c1[nH]nc2c3c4c(sc3ncn12)CCCC4 106%
Cc1nn(C)cc1C(=O)NNC(=S)Nc1ccc(Cl)cc1 97.7%
CCOC(=O)c1ccc(NC2Nc3cc(C)nn3S2)cc1 (centres undefined) 62.2%
CSc1nnc(-c2ccncc2)n1CCCN1CCCC1=O 86.5%
C=CCn1c(SCc2c(C(=O)OC)sc(N)c2C(=O)OC)nnc1-c1ccc(Cl)cc1 60.1%
O=C(NNS(=O)(=O)c1ccc([N+](=O)[O-])cc1)C1CCCCC1 61%
O=C(CC1SC(=Nc2ccccc2F)N(CCN2CCOCC2)C1=O)Nc1ccc(F)cc1F (centres undefined) 64.7%
Cc1ccc(NC(=O)C2CCCN2S(=O)(=O)c2cccc3cccnc23)c(C)c1 (centres undefined) 70.1%
Cc1cccc(NC(=O)c2sc3nc4c(c(-c5ccco5)c3c2N)CCC4)c1 67.5%
